What all share (type): functional
Assay [1] has as its target Solute carrier family 2, facilitated glucose transporter member 1 (Homo sapiens) (UniProt P11166). The experiment in a line: ST_JUDE_LEISH: Cytotoxicity at 2uM final concentration against transgenic Leishmania Mexicana promastigotes LmGLUT1 that are glucose transport deficient and complemented with the human glucose transporter GLUT1. Activity is measured by DNA content using SYBR green in vitro.

Assay [2] addresses Hexose transporter 1 (Plasmodium falciparum) (UniProt O97467). The experiment in a line: ST_JUDE_LEISH: Cytotoxicity at 2uM final concentration against transgenic Leishmania Mexicana promastigotes LmPfHT that are glucose transport deficient and complemented with the Plasmodium falciparum hexose transporter. Activity is measured by DNA content using SYBR green in vitro.
The target in assay [3] is Glucose transporter (Leishmania mexicana) (UniProt O61059). The experiment in a line: ST_JUDE_LEISH: Cytotoxicity at 2uM final concentration against transgenic Leishmania Mexicana promastigotes LmGT2 that are glucose transport deficient and complemented with the L. Mexicana glucose transporter 2. Activity is measured by DNA content using SYBR green in vitro.

The term inhibition denotes the drop in the measured response relative to a control, in per cent.

SMILES strings stand for the structures.

Solute carrier family 2, facilitated glucose transporter member 1 (Homo sapiens), sequence (P11166 whole entry): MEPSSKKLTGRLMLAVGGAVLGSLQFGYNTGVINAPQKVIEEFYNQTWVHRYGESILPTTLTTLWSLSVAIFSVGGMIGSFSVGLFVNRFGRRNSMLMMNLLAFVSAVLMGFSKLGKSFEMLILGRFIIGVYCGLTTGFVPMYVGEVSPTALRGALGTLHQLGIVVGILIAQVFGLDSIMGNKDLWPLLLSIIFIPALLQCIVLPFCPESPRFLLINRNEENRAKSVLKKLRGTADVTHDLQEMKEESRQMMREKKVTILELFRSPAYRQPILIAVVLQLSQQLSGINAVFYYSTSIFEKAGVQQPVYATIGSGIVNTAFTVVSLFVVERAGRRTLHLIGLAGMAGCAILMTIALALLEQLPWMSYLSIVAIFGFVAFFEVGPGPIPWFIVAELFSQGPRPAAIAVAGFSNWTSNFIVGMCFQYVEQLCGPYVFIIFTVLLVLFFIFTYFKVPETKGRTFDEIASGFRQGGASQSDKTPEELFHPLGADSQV

As to `CC(C)(C)OC(=O)c1c(NC(=O)/C=C/c2ccc(O)c(O)c2)sc2c1CCCC2`, the figures for the inhibition in assay [1], in assay [2] and in assay [3] were -1.88%, -1.04% and -0.95%, respectively.
The like results for `Cc1nn(-c2cccc(Cl)c2)c2c1C(C(=O)c1ccc3c(c1)OCO3)CC(=O)N2` (centres undefined) were, in that order, -2.6%, -0.95% and -2.87%.
For `O=C(Nc1ccc(CN2CCN(S(=O)(=O)c3cccc(Cl)c3)CC2)cc1)c1cccs1`, in that order: 3.93%, 2.08% and 1.17%.
The like results for `Cc1ccc(Nc2nc(C)cc(N3CCN(CCc4ccccc4)CC3)n2)cc1` were, in that order, 3.08%, 3.31% and -1.99%.
As for `NC[C@H](CC1CCCCC1)NC(=O)c1ccc(-c2ccnc3[nH]ccc23)s1`, the inhibition is 7.16% in assay [1], 3.21% in assay [2] and 2.91% in assay [3].
Turning to `Fc1cccc(C=NNc2ccnc3cc(Cl)ccc23)c1`, the inhibition in assay [1] was 3.49%; in assay [2], 4.64%; in assay [3], 0.64%.
The like results for `O=C(Nc1ccc(Cl)cc1)Nc1ccc(-c2cccc(-c3nc4ccccc4[nH]3)c2)cc1` were, in that order, 1.48%, 2.71% and -1.97%.
The like results for `Cc1cccc(C)c1C1CCN(CCCCNC(=O)c2cc3ccccc3[nH]2)CC1` were, in that order, 1.79%, 0.17% and 0.3%.
The like results for `CCOCc1cn(CC(=O)c2ccc(-c3ccccc3)cc2)c(C)nc1=N` were, in that order, -1.07%, -0.82% and -0.84%.
On to `Cc1nc(C)c(-c2ccc(S(=O)(=O)c3ccc(Cl)cc3)cc2)c(O)c1Br`, for which the inhibition worked out at 4.93% in assay [1], 4.53% in assay [2] and 4.12% in assay [3].
For `CCCCCCCCn1ccc(=N)cc1`, in that order: 4.46%, 3.06% and 0.3%.
For `O=C(CC1NC(=O)c2ccccc21)Nc1ccc(-c2ccc(-c3nc4cc(C(F)(F)F)ccc4[nH]3)cc2)cc1` (centres undefined), in that order: 4.68%, 3.05% and 5.45%.
The like results for `CN=C(Nc1c(Cl)cccc1Cl)N(C)C` were, in that order, 2.85%, 4.13% and 4.17%.
In the case of `CCCCCCNc1c2ccccc2nc2ccccc12`, the figures for the inhibition in assay [1], in assay [2] and in assay [3] were 4.99%, 9.27% and 3.25%, respectively.
The like results for `CCCCCN1CCN(Cc2cccc(NC(=O)c3ccc(Cl)c(Cl)c3)c2)CC1` were, in that order, 1.39%, 1.08% and 1.32%.
For `Cc1cccc(CNc2nc(C)cc(NCCC(=O)Nc3ccccc3)n2)c1`, in that order: 10.3%, 11.3% and 5.57%.
The like results for `CN1CCC(N2CCN(Cc3cccc(-c4ccc(-c5nc6ccccc6[nH]5)cc4)c3)CC2)CC1` were, in that order, 2.84%, 1.99% and 0.07%.
As to `CN1CCC(NCc2ccc(-c3ccc(S(=O)(=O)NCc4ccccc4)cc3)cc2)CC1`, the inhibition in assay [1] was 0.4%; in assay [2], -1.45%; in assay [3], -3.56%.
As to `COc1cc(C=CC(=O)N2CCN(Cc3cccc(C)c3)CC2)ccc1OCc1c(C)noc1C`, the figures for the inhibition in assay [1], in assay [2] and in assay [3] were 8.31%, 6.88% and 6.13%, respectively.
With `O=C(Cc1c[nH]cn1)Nc1ccc(-c2ccc(-c3nc4cc(C(F)(F)F)ccc4[nH]3)s2)cc1`, the inhibition in assay [1] was -0.37%; in assay [2] it was -0.36%; in assay [3], -0.01%.
Turning to `Cc1cccc2nc(-c3ccc(-c4cccc(NC(=O)NCc5ccccc5)c4)cc3)[nH]c12`, the inhibition turned out to be 0.35% in assay [1], 1.64% in assay [2] and 1.98% in assay [3].
The like results for `Cc1cc(=O)c(-c2ccc(Oc3cccc(OC(F)(F)F)c3)cc2)c(C)[nH]1` were, in that order, 1.89%, 1.17% and -1.14%.
Consider `CCc1cn2c3c(cc(C(=O)N[C@@H](Cc4ccccc4)[C@H](O)CNC4CCCCC4)cc13)N(CC)S(=O)(=O)CC2`, for which the inhibition in assay [1] was -0.63%; in assay [2], 0.33%; in assay [3], -3.68%.
For `CCn1ccc2c(N3CCCS3(=O)=O)cc(C(=O)N[C@@H](Cc3ccccc3)[C@H](O)CNC3CCCCC3)cc21`, the inhibition was -0.74% in assay [1], 1.64% in assay [2] and 5.33% in assay [3].
The like results for `Cc1nnsc1C(=O)Nc1cccc(-c2ccc(-c3nc4cccc(C)c4[nH]3)s2)c1` were, in that order, 1.88%, 1.77% and 3.82%.
As for `O=C1CCCN1CCCNCc1cccc(-c2ccc(-c3nc4cc(C(F)(F)F)ccc4[nH]3)cc2)c1`, the inhibition in assay [1] stood at 13.5%; in assay [2], 13%; in assay [3], 13%.
Consider `CNC(=O)COc1cc(C)c(C2CCN(CCCCNC(=O)c3ccc(-c4ccc(C(F)(F)F)cc4)cc3)CC2)cc1C`, for which the inhibition in assay [1] is 2.41%; in assay [2], 2.32%; in assay [3], 1.85%.
As for `NS(=O)(=O)c1cncc(-c2ccc3nccc(-c4cn[nH]c4)c3n2)c1`, the figures for the inhibition in assay [1], in assay [2] and in assay [3] were 6.71%, 7.77% and 6.63%, respectively.
For `Cc1cc(N[C@@H](Cc2ccccc2)C(=O)NCCOc2ccccc2)nc(NCCc2ccccc2)n1`, in that order: 6.59%, 5.86% and 3.92%.
In the case of `FC(F)(F)c1ccc2[nH]c(-c3ccc(-c4ccc(CNCCc5ccncc5)cc4)cc3)nc2c1`, the figures for the inhibition in assay [1], in assay [2] and in assay [3] were 1.37%, -3.26% and 0.57%, respectively.
The like results for `CC(C)(C)Oc1ccc(NC(=O)c2ccccc2O)cc1` were, in that order, 6.73%, 5.36% and 4.28%.
The like results for `Nc1c(I)cc(C(=O)Nc2ccc3nc4c(c(N)c3c2)CCCC4)cc1I` were, in that order, 2.52%, 1.16% and 1.17%.
With `O=C(NCCCCN1CCC(c2ccc(-c3ccco3)cc2)CC1)c1ccc(NC(=O)c2ccc(Cl)cc2)cc1`, the inhibition in assay [1] was 2.25%; in assay [2], 2.49%; in assay [3], -0.22%.
For `CN=c1nc(NN=Cc2ccccc2Cl)[nH]c(=Nc2cccc(C(F)(F)F)c2)[nH]1`, in that order: 8.53%, 8.1% and 4.76%.
For `Cn1cc(C(=O)Nc2cccc(-c3cccc(-c4nc5cc(F)ccc5[nH]4)c3)c2)n(C)c1=O`, in that order: 8.03%, 5.98% and 5.83%.
For `CN1CCN(CCCN(Cc2cccc(-c3cccc(CNCc4ccc5c(c4)OCO5)c3)c2)C(=O)CCC2CCCC2)CC1`, in that order: 16.7%, 12.2% and 10.4%.
For `CN1CCC(NCc2ccc(-c3ccc(S(=O)(=O)NC4CCC4)s3)cc2)CC1`, the results for the inhibition in assay [1], in assay [2] and in assay [3] were 3.46%, 1.25% and 0.74%, respectively.
For `CC(C)(C)n1nnnc1C(c1cccnc1)N(Cc1ccccc1)Cc1ccc(Cl)cc1` (centres undefined), in that order: 2.8%, 10.2% and 2.8%.

(Values after ChEMBL document CHEMBL3433997, “St. Jude Leishmania screening dataset” (2016).)
